T1: UNK ZnF1-3 (human, UniProt Q9C0B0 31-174)
T1 sequence: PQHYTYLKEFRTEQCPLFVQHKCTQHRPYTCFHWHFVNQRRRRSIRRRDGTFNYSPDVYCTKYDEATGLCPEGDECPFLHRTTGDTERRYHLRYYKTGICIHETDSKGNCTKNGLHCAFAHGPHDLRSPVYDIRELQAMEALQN

B1: chr8:87797514:87797515:-_ENSMUSG00000031696_ENSMUST00000034131|mus_hu|motif|central (ssRNA)
RNA: GGGAGUUCUACAGUCCGACGAUCAUUAUGGAAUCCACCUGGUCUUGAGAGACAAUUUCUGUGUUAUAAUCCAGAACAUUACGGAGCACAUAACAACUCAUGCUCUUUCUGGACUCGUAGUCAAAGUACUCAAAGAGUGGGUGACAACAGAGGAUUGAGCAUCA
B2: 107145582_107145702_897_CDS_ENSG00000125266_ENST00000245323|human|control|control (ssRNA)
RNA: GGGAGUUCUACAGUCCGACGAUCGAGCGACAGCGUGGUCGUGUGCUGCGGCGAGUGCUUCCUGUGUCUCCUCCGGUACUUCAGCAAGAGGACCACCAGCGUGAUGAUGAUGACGAUGAAGAUGAUGCAUCCUGAAGCAAUCCCCAACAGAGGAUUGAGCAUCA
B3: chr9:115598534:115598535:+_ENSG00000148158_ENST00000374232|hu_mus|FALSE|FALSE (ssRNA)
RNA: GGGAGUUCUACAGUCCGACGAUCCAGCUUAUAGCCUCCGGUGACGUGCUUGACUGACUCACCCACUCUGCUCAGCAAUGCUAUCCCUUGCUUCUUGUAGGCAUUCAGGUCCUUAGCAGUGAGGAACACAUUGAAGUGUUCAUUCAACAGAGGAUUGAGCAUCA
B4: chrX:165757501:165757502:-_ENSMUSG00000031352_ENSMUST00000112115|mus_hu|FALSE|FALSE (ssRNA)
RNA: GGGAGUUCUACAGUCCGACGAUCGCAGGAGCAGAUGGAGACAAACCCAUGGCUGGAAACAGUGUUGACUGUAAACAAUUUUAAAUUUCCACCUGCUCCAGCCCGUGGUCCCCAGACCAAACCGGCCGCGGCCAGCCUGCCCUUCAACAGAGGAUUGAGCAUCA
B5: chr10:33190432:33190433:-_ENSG00000150093_ENST00000302278|hu_mus|hu_hu_hu_mus_True|58_98 (ssRNA)
RNA: GGGAGUUCUACAGUCCGACGAUCUACAUUUUCCAAACCUGCACAUGAAUAAAACCCUGGCCACAGAGCCCCAAAACUACCUAACUGUGACUAAGAUGCUGCUGCUGUGAGCUUGGUGUUGCAAAAUCCGCCUGAGUAGGAUUCCAACAGAGGAUUGAGCAUCA
B6: 10529348_10532452_191_CDS_ENSG00000160049_ENST00000377038|human|control|control (ssRNA)
RNA: GGGAGUUCUACAGUCCGACGAUCCAGGGUGACUGGUGUCAGGGACUUAUCAAUGGCCAGAAUGUCACAGGCCUUGCUCCUCAGGUCUUCGAGGCAGGAGGCGGCCACGCCGUGCUGUUCGCGGCUGUAGUUGCGGCGCAGCAGCAACAGAGGAUUGAGCAUCA
B7: 24223610_24223730_1957_3pUTR_ENSG00000173960_ENST00000309033|human|control|control (ssRNA)
RNA: GGGAGUUCUACAGUCCGACGAUCUUUUGAAAGAAAAUAAAAUGGAAAGGGAAUAGGCUUUUUAGAAAGAUAAUUUUCUUUUAUUACAUUUUUAUAAAGUGUAGAAAUGUGAGUAGGCAGAUUAAUCUUGAUACUAUACUGAGCCAACAGAGGAUUGAGCAUCA
B8: chr4:125586161:125586162:-_ENSG00000151458_ENST00000504087|hu_hu|motif|central (ssRNA)
RNA: GGGAGUUCUACAGUCCGACGAUCUUGUGUAGUGGCAACAGCUGAUUUAUAAAAUUUAAAGAUUUUAAUUUCAAAAAUAUCGGUUAAGGAGUUUUAUAUUUGGAGGACAAUUUUUACUUUUUAAUGGAGCAGAAGCCAUUUUCACAACAGAGGAUUGAGCAUCA
B9: chr12:86641468:86641469:-_ENSMUSG00000034290_ENSMUST00000040992|mus_mus|FALSE|FALSE (ssRNA)
RNA: GGGAGUUCUACAGUCCGACGAUCGCAAUAUUAAGAGAGAUAGCCAACCUUUUUUUUGGGGGGGGGGUUUGGUUAAAUGAAACAAUAUUAAUUUAGCUGUGUGUAGUACAGAGGAUAUGGUACUUAUCAAAGGAGCUGCUGUGGCAACAGAGGAUUGAGCAUCA
B10: 105048333_105048453_1516_3pUTR_ENSG00000148798_ENST00000369849|human|control|control (ssRNA)
RNA: GGGAGUUCUACAGUCCGACGAUCAGCAUUAACUUUUUCAAAGCAAUGGAAUUAUAUUUUUUGGCUUGAAAUGGUGGUUUCUUCUAUAUUUGAUUUCUCGGUUUUCUUAGUAGAUAUUACUGUCUCCUCUAAUAUUUCUUCAAACAACAGAGGAUUGAGCAUCA
B11: chrX:147030410:147030411:+_ENSG00000102081_ENST00000218200|hu_mus|FALSE|FALSE (ssRNA)
RNA: GGGAGUUCUACAGUCCGACGAUCACUUCAUGCCCUGUGCCAUCUUGCCUACUAUUUGUCUUUGGCCUAACAAAGUUUUCUAAAAUGGAGUAAGAAUUACGGAAAUGGUAGAGGAAAUAUAACUUCGGAAUUAUGUAGCUUAUUCAACAGAGGAUUGAGCAUCA
B12: chr4:125586161:125586162:-_ENSG00000151458_ENST00000504087|hu_hu|FALSE|FALSE (ssRNA)
RNA: B8 RNA with G81U, G82A
B13: chr8:13147844:13147845:+_ENSMUSG00000031446_ENSMUST00000016680|mus_hu|FALSE|FALSE (ssRNA)
RNA: GGGAGUUCUACAGUCCGACGAUCUACAAUAUUAACAAUCUCUAGACACAACGAACUUAUAAGAAAAAAAAAAUAGAAAUCUGUUUGGUCUUUCUUAGACCACAUAUCAUGGAACUCAUAAAUGAAAAUUUUCAAAGAUAGAAACAACAGAGGAUUGAGCAUCA
B14: chr1:60041781:60041782:+_ENSMUSG00000041040_ENSMUST00000036540|mus_hu|mus_mus_mus_hu_False|1_38 (ssRNA)
RNA: GGGAGUUCUACAGUCCGACGAUCAAGUUUACAAUAGUAAAGUAAAUGCAGUAGUGGCAAAUUUUCUUUUAUUUUCCUUCACAAAAGAAAAUCUUUAGAUCUCAGUUCUAGUCUUGGACAUAGUGAAAGCUAUAAAUGCCACUGCAACAGAGGAUUGAGCAUCA
B15: chr4:17841332:17841333:+_ENSG00000109805_ENST00000514176|hu_hu|FALSE|FALSE (ssRNA)
RNA: GGGAGUUCUACAGUCCGACGAUCCUUUUGUAUAGACUCGAAUUUCUGGCGAGCACGGACUUGUUAAGAUCUCAUUGCAAAUUUUCAUAGCCAAAUUGUCAUGUACUGUUAAGGCCUGAUAAUCUUGGGAAGUCUUGGCCUGAGCAACAGAGGAUUGAGCAUCA
B16: chr17:56552419:56552420:-_ENSMUSG00000013236_ENSMUST00000086828|mus_mus|mus_mus_mus_hu_False|28_48 (ssRNA)
RNA: GGGAGUUCUACAGUCCGACGAUCAAAAAAUACACUAUUUAAAAAAAAUGAAAUGUCACGGGAUACAGUUACACUGAGAGUUUUAAAAAAAAAUAAGAUUCUGGUCCUUGCCAAAAGUCCCCAGGCUGCAGAGCGGGGAGGAGCCAACAGAGGAUUGAGCAUCA
B17: chr17:56552419:56552420:-_ENSMUSG00000013236_ENSMUST00000086828|mus_mus|mus_mus_mus_hu_False|28_78 (ssRNA)
RNA: GGGAGUUCUACAGUCCGACGAUCAAAAAAUACACUAUUUAAAAAAAAUGAAAUGUCAGAAAAAGAAGUUACACUGAGAGUUUUAAAAGAAAGCUGGAUUCUGGUCCUUGCCAAAAGUCCCCAGGCUGCAGAGCGGGGAGGAGCCAACAGAGGAUUGAGCAUCA
B18: chr17:56552419:56552420:-_ENSMUSG00000013236_ENSMUST00000086828|mus_mus|mus_mus_mus_hu_False|28_98 (ssRNA)
RNA: B16 RNA with U38A, U39A, A88G, A92G, U93C, A94U, A95G
B19: chr17:56552419:56552420:-_ENSMUSG00000013236_ENSMUST00000086828|mus_mus|mus_mus_mus_hu_False|28_58 (ssRNA)
RNA: B16 RNA with G77C, G79C, U81A, A88G, A92G, U93C, A94U, A95G
B20: chr7:149068622:149068623:-_ENSMUSG00000025139_ENSMUST00000001950|mus_hu|mus_mus_mus_hu_False|78_88 (ssRNA)
RNA: GGGAGUUCUACAGUCCGACGAUCGUGAGGCCUCUGAGUGUGGCUUGUGCUCUGCAGUGUCUGCAGUUUGUUAAUAUCACGGAACAUACCAUCUAGAACGUUCCAGUCCCGCCUGACACCUUCAUUCCCAAUGGAGAAGAAAUCCAACAGAGGAUUGAGCAUCA
B21: chr5:135101456:135101457:-_ENSMUSG00000040731_ENSMUST00000036125|mus_mus|motif|central (ssRNA)
RNA: GGGAGUUCUACAGUCCGACGAUCACCCAAGAGUGCACCGUCAUAAGUCAGAGCCUCCUUCAGGGAAUCCACCUCAUCAAAUUCGGCAUAGCAGAACCCUUUAAAUUUGUCUGUGUCUUUGUCUCUGACUAGCCGCACACUCCGCAACAGAGGAUUGAGCAUCA
B22: chrX:130830059:130830060:+_ENSMUSG00000033578_ENSMUST00000037687|mus_mus|FALSE|FALSE (ssRNA)
RNA: GGGAGUUCUACAGUCCGACGAUCGGGCCAUGAUAGUUAUGGUUCGUGGGGAUGCCAUGGGGUCACCAAGGCAGGUCCCAACUAAUCCCUCUGCUUUGCGCAGCCCGGCUGUCAAGGCGCAGGCAGUUAGCACAGGGAGAGCUACAACAGAGGAUUGAGCAUCA

Where a chain is given by its changes, count along the chain named. Whole data set: some 24,000 sequences, median “enrichment r” near 0.99, cut for the highest 2% near 3.7. The list comes from a sample in which the highest values are over-represented; it also holds similar and randomly drawn sequences.

In this test the target is T1, UNK ZnF1-3. Nature of the test: nsRBNS (natural sequence RNA bind-n-seq); RBNS binding buffer (assumed for nsRBNS): 25 mM Tris pH 7.5, 150 mM KCl, 3 mM MgCl2, 0.01% Triton X-100, 500 ug/ml BSA, 20 U/ml SUPERase-In, 4 C; UNK is unkempt and MSI1 is Musashi-1; names of the RNAs are library labels; protein concentration not given here; high values mean tight binding.
The molecule B1 had a binding signal of 0.988 enrichment R.
Under B2 stands 1.32 enrichment R; under B3, 0.557 enrichment R.
Under B4 stands 0.781 enrichment R; under B5, 1.55 enrichment R; under B6, 0.999 enrichment R.
For B7, the binding signal is 3.4 enrichment R.
Under B8 stands 4.45 enrichment R; under B9, 3.28 enrichment R; under B10, 4.33 enrichment R.
Under B11 stands 1.78 enrichment R; under B12, 4.35 enrichment R.
Then B13, with 3.59 enrichment R; and B14, with 0.52 enrichment R; and B15, with 0.957 enrichment R.
As to B16, the binding signal turned out to be 6.32 enrichment R.
B17 had a binding signal of 3.64 enrichment R.
Regarding B18, the binding signal is 6.54 enrichment R.
Under B19 stands 4.14 enrichment R; under B20, 0.733 enrichment R; under B21, 0.437 enrichment R.
Consider B22, for which the binding signal was found to be 0.967 enrichment R.
